# Reference: paper PMC7862700, “An all-to-all approach to the identification of sequence-specific readers for epigenetic DNA modifications on cytosine”
# Assays:
# Test in all cases: DAPPL (digital affinity profiling via proximity ligation, sequencing); 10 mM Tris-HCl pH 7.5, 50 mM NaCl, 1 mM DTT, 4% glycerol, room temperature, 30 min; GST-TFs on glutathione beads, 16-mer random dsDNA library, 0.1% formaldehyde crosslink after washing; high values mean tight binding
# [1] = target: T1, FLI1 (Homo sapiens, UniProt Q01543 1-452); conditions: protein: recombinant; tags: N-terminal GST; dsDNA, one strand shown
# T1 sequence: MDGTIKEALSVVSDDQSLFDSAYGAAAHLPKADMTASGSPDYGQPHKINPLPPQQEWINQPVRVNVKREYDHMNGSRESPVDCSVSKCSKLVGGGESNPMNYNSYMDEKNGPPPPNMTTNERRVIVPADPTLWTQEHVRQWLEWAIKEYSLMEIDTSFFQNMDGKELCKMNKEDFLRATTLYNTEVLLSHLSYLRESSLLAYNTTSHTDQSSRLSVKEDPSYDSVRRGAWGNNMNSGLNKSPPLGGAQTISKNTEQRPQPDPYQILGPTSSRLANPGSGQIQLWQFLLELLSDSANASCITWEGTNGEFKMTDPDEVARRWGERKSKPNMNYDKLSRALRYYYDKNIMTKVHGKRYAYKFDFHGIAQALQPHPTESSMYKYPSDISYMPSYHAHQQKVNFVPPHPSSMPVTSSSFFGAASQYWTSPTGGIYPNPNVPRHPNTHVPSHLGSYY
# Outline: (§1)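 A tag-only sample was pooled with DNA-barcoded human transcription factors that had been expressed in yeast as GST fusions and captured on glutathione beads. The pools were incubated for 30 min at room temperature with 200 nmole of a random double-stranded 16-mer DNA library in Tris/NaCl/DTT/glycerol buffer, then washed, crosslinked with 0.1% formaldehyde, proximity-ligated (BsaI/T4 ligase, 1 h, 37 °C), PCR-amplified and sequenced on an Illumina NextSeq500. Binding signal is each hexamer's read frequency for a factor divided by its frequency for the tag-only sample.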
# [2] = target: T2, ELK1 (Homo sapiens, UniProt P19419 1-428); conditions: protein: recombinant; tags: N-terminal GST; dsDNA, one strand shown
# T2 sequence: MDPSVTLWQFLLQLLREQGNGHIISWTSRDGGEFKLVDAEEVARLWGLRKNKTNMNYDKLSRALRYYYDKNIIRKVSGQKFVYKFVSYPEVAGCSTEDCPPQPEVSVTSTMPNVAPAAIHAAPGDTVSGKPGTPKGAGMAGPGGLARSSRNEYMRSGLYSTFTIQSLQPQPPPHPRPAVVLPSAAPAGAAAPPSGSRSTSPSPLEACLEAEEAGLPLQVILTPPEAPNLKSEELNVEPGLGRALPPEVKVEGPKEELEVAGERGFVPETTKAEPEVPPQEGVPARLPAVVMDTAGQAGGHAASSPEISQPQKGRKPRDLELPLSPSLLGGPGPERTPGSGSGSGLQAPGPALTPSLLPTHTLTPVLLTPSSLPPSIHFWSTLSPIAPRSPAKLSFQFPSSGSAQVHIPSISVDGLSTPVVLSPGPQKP
# Outline: as §1
# [3] = target: T3, GABPA (Homo sapiens, UniProt Q06546 1-454); conditions: protein: recombinant; tags: N-terminal GST; dsDNA, one strand shown
# T3 sequence: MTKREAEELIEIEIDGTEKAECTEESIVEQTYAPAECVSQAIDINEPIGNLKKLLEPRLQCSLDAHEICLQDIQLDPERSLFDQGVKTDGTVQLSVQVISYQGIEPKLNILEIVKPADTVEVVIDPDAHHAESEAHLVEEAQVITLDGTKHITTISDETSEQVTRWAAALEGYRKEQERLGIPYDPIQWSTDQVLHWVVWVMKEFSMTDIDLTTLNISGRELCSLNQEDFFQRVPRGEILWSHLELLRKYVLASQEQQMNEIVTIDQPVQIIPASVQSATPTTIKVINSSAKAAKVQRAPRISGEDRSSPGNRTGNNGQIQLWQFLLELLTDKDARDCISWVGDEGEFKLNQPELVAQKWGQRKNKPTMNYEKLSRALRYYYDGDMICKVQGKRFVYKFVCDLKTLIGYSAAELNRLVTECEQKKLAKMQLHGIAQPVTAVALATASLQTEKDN
# Outline: as §1
# [4] = target: T4, ERG (Homo sapiens, UniProt P11308 1-479); conditions: protein: recombinant; tags: N-terminal GST; dsDNA, one strand shown
# T4 sequence: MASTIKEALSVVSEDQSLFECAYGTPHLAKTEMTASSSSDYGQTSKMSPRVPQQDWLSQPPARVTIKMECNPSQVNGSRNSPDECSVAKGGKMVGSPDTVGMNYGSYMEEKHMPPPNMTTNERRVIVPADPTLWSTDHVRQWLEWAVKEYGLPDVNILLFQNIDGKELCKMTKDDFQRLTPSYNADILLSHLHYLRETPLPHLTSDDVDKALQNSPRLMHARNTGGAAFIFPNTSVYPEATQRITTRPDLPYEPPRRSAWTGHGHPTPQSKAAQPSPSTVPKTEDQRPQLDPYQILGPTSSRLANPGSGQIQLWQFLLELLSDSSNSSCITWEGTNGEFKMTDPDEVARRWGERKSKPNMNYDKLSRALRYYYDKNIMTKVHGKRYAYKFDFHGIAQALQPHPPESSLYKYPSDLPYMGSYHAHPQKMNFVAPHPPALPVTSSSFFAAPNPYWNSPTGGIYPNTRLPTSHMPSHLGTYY
# Outline: as §1
# [5] = target: ELF1 (Homo sapiens, UniProt P32519 1-619); conditions: protein: recombinant; tags: N-terminal GST; dsDNA, one strand shown
# Outline: as §1
# [6] = target: T5, EHF (Homo sapiens, UniProt Q9NZC4 1-300); conditions: protein: recombinant; tags: N-terminal GST; dsDNA, one strand shown
# T5 sequence: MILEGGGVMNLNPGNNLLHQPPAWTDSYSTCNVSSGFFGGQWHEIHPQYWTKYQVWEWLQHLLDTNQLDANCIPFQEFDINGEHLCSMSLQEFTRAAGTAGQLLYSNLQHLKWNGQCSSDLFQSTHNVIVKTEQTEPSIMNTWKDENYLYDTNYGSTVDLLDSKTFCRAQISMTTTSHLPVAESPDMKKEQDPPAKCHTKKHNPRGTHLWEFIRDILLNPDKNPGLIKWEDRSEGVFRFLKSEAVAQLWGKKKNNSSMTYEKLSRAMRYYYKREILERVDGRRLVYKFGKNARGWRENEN
# Outline: as §1
# [7] = target: SPI1 (Homo sapiens, UniProt P17947 1-270); conditions: protein: recombinant; tags: N-terminal GST; dsDNA, one strand shown
# Outline: as §1
# [8] = target: SPIB (Homo sapiens, UniProt Q01892 1-262); conditions: protein: recombinant; tags: N-terminal GST; dsDNA, one strand shown
# Outline: as §1
# [9] = target: T6, ELK3 (Homo sapiens, UniProt P41970 1-407); conditions: protein: recombinant; tags: N-terminal GST; dsDNA, one strand shown
# T6 sequence: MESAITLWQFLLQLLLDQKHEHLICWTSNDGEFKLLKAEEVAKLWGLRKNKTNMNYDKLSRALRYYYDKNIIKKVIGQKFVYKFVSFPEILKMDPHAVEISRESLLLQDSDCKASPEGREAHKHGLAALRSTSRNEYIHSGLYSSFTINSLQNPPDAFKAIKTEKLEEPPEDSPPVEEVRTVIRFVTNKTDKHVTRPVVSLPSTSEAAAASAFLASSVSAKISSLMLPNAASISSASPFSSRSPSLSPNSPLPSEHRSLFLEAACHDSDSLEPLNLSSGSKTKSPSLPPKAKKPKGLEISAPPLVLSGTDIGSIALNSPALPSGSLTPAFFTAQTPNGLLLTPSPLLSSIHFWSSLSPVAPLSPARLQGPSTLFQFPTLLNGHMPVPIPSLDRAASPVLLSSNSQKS
# Outline: as §1
# [10] = target: T7, FEV (Homo sapiens, UniProt Q99581 1-238); conditions: protein: recombinant; tags: N-terminal GST; dsDNA, one strand shown
# T7 sequence: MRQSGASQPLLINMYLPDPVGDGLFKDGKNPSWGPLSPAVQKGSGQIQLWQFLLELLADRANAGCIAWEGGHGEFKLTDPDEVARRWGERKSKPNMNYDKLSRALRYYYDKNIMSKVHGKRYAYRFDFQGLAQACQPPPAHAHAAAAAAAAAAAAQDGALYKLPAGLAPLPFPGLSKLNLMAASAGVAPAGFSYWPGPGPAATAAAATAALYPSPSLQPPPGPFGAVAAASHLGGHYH
# Outline: as §1
# [11] = target: ETV5 (Homo sapiens, UniProt P41161 1-510); conditions: protein: recombinant; tags: N-terminal GST; dsDNA, one strand shown
# Outline: as §1
# [12] = target: HSF1 (Homo sapiens, UniProt Q00613 1-529); conditions: protein: recombinant; tags: N-terminal GST; chain copies: 3; dsDNA, one strand shown
# Outline: as §1
# [13] = target: ELF4 (Homo sapiens, UniProt Q99607 1-663); conditions: protein: recombinant; tags: N-terminal GST; dsDNA, one strand shown
# Outline: as §1
# [14] = target: T8, ELK4 (Homo sapiens, UniProt P28324-2 1-405); conditions: protein: recombinant; tags: N-terminal GST; dsDNA, one strand shown
# T8 sequence: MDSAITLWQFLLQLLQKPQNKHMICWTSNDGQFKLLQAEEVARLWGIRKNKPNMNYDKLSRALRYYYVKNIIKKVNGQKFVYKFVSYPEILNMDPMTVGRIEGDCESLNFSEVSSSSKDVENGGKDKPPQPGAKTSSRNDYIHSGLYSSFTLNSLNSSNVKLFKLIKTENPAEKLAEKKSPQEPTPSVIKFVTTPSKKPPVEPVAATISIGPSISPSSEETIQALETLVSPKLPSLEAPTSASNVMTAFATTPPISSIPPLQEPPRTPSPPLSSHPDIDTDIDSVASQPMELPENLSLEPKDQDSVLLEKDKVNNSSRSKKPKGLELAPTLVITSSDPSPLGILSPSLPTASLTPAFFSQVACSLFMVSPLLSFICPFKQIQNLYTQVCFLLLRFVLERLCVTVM
# Outline: as §1
# [15] = target: T9, ETV2 (Homo sapiens, UniProt O00321 1-342); conditions: protein: recombinant; tags: N-terminal GST; dsDNA, one strand shown
# T9 sequence: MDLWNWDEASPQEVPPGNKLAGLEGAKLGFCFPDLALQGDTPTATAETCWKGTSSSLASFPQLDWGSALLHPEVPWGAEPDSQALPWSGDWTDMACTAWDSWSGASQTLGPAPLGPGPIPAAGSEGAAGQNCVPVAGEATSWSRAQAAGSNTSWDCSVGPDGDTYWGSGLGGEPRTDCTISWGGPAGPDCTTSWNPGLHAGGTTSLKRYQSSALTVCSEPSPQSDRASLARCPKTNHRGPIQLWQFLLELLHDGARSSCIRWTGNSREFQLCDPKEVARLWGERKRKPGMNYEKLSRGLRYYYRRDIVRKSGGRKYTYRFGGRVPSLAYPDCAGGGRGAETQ
# Outline: as §1
# [16] = target: CRX (Homo sapiens, UniProt O43186 1-299); conditions: protein: recombinant; tags: N-terminal GST; dsDNA, one strand shown
# Outline: as §1
# [17] = target: ETV1 (Homo sapiens, UniProt P50549 1-477); conditions: protein: recombinant; tags: N-terminal GST; dsDNA, one strand shown
# Outline: as §1
# ETV5, sequence (P41161 whole entry): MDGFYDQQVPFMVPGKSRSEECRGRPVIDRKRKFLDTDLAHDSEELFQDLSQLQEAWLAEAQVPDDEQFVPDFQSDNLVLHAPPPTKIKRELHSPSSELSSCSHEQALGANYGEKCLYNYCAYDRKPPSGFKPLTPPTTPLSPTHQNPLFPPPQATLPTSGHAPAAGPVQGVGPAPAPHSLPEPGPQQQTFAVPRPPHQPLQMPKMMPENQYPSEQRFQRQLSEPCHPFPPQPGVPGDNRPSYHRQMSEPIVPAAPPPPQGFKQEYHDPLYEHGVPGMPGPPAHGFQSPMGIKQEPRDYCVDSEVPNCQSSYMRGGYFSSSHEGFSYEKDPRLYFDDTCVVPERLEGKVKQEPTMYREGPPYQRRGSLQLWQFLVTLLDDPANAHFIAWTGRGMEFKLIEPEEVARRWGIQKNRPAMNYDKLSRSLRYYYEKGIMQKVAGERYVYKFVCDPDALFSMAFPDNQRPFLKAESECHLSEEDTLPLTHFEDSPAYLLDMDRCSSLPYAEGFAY
# ETV1, sequence (P50549 whole entry): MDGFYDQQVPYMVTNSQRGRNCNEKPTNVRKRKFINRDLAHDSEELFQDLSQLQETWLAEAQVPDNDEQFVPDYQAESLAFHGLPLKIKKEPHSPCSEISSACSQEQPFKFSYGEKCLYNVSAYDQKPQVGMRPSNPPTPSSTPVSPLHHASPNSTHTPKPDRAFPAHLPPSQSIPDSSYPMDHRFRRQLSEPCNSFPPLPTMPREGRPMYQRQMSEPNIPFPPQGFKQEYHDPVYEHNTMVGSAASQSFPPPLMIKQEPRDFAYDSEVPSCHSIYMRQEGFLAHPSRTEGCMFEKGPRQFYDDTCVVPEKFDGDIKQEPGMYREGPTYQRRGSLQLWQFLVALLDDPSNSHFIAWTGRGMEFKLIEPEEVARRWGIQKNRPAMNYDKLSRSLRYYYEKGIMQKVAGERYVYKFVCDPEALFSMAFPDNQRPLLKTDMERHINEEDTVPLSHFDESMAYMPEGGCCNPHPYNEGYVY
# HSF1, sequence (Q00613 whole entry): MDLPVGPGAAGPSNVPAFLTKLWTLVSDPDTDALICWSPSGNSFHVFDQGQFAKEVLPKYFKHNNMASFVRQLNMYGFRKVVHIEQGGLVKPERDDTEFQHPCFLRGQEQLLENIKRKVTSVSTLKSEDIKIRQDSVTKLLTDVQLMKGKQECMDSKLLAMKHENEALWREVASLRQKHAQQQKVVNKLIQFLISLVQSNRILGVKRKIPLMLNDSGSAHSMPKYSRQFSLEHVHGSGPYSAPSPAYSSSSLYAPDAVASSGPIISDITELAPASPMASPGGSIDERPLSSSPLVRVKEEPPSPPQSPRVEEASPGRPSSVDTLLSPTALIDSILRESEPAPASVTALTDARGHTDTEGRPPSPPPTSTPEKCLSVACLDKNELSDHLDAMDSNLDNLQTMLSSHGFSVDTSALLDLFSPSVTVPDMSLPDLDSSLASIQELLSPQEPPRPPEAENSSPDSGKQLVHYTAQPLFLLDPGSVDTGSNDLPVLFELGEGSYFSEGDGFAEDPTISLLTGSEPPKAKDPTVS
# ELF1, sequence (P32519 whole entry): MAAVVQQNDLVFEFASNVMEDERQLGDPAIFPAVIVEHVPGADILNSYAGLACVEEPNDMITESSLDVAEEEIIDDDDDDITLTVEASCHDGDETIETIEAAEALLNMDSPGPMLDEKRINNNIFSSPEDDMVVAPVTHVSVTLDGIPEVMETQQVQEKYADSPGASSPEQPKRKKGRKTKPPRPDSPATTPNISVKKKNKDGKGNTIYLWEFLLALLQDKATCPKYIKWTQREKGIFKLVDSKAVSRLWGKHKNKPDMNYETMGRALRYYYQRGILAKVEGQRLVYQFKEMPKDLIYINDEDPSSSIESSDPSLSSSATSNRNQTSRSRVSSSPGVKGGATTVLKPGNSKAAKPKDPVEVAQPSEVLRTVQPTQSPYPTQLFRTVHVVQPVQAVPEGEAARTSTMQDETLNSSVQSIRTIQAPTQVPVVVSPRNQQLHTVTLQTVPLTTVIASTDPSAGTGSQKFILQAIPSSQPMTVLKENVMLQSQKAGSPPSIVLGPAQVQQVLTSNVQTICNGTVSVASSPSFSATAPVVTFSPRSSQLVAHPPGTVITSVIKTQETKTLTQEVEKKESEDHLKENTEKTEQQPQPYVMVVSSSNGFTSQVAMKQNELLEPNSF
# SPIB, sequence (Q01892 whole entry): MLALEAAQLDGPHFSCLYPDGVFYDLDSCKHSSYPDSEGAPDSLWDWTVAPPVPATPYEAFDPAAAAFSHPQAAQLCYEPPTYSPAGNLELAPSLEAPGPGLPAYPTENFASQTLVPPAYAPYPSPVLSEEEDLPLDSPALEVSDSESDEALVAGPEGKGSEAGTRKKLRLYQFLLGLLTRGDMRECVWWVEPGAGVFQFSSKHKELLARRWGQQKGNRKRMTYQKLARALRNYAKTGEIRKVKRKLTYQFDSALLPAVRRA
# ELF4, sequence (Q99607 whole entry): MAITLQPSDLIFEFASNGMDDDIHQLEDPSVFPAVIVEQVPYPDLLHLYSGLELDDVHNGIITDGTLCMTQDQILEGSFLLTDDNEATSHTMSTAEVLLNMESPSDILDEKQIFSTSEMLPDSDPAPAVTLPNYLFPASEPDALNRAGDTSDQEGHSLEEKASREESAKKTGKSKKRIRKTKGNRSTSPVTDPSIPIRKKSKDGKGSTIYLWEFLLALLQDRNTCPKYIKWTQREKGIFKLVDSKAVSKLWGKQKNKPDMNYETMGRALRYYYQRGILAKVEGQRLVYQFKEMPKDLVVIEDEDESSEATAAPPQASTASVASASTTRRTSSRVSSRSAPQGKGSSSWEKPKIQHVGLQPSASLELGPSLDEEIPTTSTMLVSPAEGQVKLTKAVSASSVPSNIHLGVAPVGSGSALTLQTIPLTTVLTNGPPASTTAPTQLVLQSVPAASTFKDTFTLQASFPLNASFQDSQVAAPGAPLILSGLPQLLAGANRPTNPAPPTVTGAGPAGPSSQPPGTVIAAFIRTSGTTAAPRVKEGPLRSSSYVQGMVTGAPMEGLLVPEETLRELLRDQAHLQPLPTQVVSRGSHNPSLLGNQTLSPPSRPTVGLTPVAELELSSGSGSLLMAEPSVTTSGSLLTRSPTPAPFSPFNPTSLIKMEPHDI
# CRX, sequence (O43186 whole entry): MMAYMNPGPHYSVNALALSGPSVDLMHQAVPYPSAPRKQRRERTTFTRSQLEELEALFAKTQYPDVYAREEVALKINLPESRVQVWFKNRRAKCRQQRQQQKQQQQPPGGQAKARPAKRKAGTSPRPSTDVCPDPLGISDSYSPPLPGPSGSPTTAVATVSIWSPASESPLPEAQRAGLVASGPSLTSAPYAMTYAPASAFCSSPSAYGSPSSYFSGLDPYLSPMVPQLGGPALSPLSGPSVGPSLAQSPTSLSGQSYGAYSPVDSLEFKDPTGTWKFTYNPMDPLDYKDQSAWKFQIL
sequence,measurement,setting,value
ATTGTC,binding signal,[1],"1.17 fold enrichment (6-mer frequency, TF over GST control)"
same,binding signal,[2],"1.07 fold enrichment (6-mer frequency, TF over GST control)"
same,binding signal,[3],"1.16 fold enrichment (6-mer frequency, TF over GST control)"
same,binding signal,[4],"1.13 fold enrichment (6-mer frequency, TF over GST control)"
same,binding signal,[5],"1.13 fold enrichment (6-mer frequency, TF over GST control)"
same,binding signal,[6],"1.08 fold enrichment (6-mer frequency, TF over GST control)"
same,binding signal,[7],"1.05 fold enrichment (6-mer frequency, TF over GST control)"
same,binding signal,[8],"1.14 fold enrichment (6-mer frequency, TF over GST control)"
same,binding signal,[9],"1.35 fold enrichment (6-mer frequency, TF over GST control)"
same,binding signal,[10],"1.11 fold enrichment (6-mer frequency, TF over GST control)"
same,binding signal,[11],"1.14 fold enrichment (6-mer frequency, TF over GST control)"
same,binding signal,[12],"1.04 fold enrichment (6-mer frequency, TF over GST control)"
same,binding signal,[13],"1.08 fold enrichment (6-mer frequency, TF over GST control)"
same,binding signal,[14],"1.17 fold enrichment (6-mer frequency, TF over GST control)"
same,binding signal,[15],"1.14 fold enrichment (6-mer frequency, TF over GST control)"
same,binding signal,[16],"1.06 fold enrichment (6-mer frequency, TF over GST control)"
same,binding signal,[17],"1.21 fold enrichment (6-mer frequency, TF over GST control)"
